MCL1-BIM inh: disrupts human MCL1 binding to BIM-BH3 peptide. Q07820. GST-MCL1 / FITC-Bim-BH3 fluorescence polarization. inhibition, % at 10.9 µM. 320,000 compounds, 0.68% hits;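 active = inhibition above the mean inhibition of all tested compounds plus 3 SD, set per campaign, cut at about 40% in these data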;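 note: 0% = DMSO wells and 100% = unlabeled Bim-BH3 peptide control; higher means more loss of mP so more displacement of Bim peptide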
Target sequence (Q07820 whole entry, looked up): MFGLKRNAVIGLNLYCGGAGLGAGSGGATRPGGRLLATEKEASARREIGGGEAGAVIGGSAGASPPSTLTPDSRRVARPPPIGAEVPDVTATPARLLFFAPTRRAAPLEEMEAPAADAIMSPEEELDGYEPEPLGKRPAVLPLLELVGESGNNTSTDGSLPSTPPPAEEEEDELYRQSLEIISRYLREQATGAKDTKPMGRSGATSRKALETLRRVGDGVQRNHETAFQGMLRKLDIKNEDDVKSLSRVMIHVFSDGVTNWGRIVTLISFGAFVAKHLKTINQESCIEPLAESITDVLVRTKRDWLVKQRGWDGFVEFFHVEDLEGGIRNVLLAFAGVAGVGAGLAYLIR
14-3-3 Bad PPI: disrupts binding of bovine 14-3-3 zeta to phospho-Bad peptide; P63103; TR-FRET 14-3-3zeta/Dy647-pBad peptide displacement, 1 h; inhibition, % at 21.7 µM; 220,000 compounds, 0.71% hits;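 active = inhibition above about 70%, limit read from the data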;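 note: 0% = full 14-3-3 plus peptide FRET controls and 100% = background without 14-3-3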
Mcl1-Noxa inh: Mcl-1/Noxa interaction inhibition; Q07820; TR-FRET Mcl-1/Noxa peptide binding, 2 h; inhibition, % at 21.7 µM; 220,000 compounds, 1.5% hits; AID 1022;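 active = compounds that cut the protein-peptide binding signal by more than 50% relative to plate controls in a single-dose test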;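 note: His-tagged Mcl-1 with rhodamine Noxa BH3 peptide and terbium anti-His antibody; 0% = Mcl-1 plus Noxa peptide wells and 100% = peptide-only wells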
Mcl-1 Bim block: human Bim-Mcl-1 interaction inhibition | Q07820 | Bead-based flow cytometry, Bim peptide-Mcl-1 binding | inhibition, % at 10 µM | 190,000 compounds, 0.1% hits; in the data active = inhibition above about 40%;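 note: 0% = no compound tracer wells and 100% = peptide blocker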
Mcl1-Bid inh: disrupts binding of human Mcl-1 to Bid peptide. inhibition, % at 21.7 µM. 220,000 compounds, 0.97% hits. TR-FRET Mcl-1/Bid-Dy647 peptide binding, 1536-well;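 active = compounds that cut the binding signal by more than half at the single screening dose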;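 note: His-tagged Mcl-1 with europium anti-His antibody binding Bid BH3 peptide; 0% = Mcl-1 plus peptide wells and 100% = peptide-only wells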
BCLXL inh confirm: counter-screen for MCL1 inhibitors: confirmation of human Bcl-xL inhibitors. inhibition, % at 10.9 µM. GST-Bcl-xL / FITC-Bim BH3 peptide FP binding. 1,700 compounds, 54% hits. shares compounds with MCL1-BIM inh;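 active = inhibition above a cutoff equal to the mean inhibition of all tested compounds plus 3 SD, cut at about 30% in these data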;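 note: 0% = DMSO wells and 100% = unlabeled Bim BH3 control peptide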
Target sequence (Q07817 whole entry, looked up): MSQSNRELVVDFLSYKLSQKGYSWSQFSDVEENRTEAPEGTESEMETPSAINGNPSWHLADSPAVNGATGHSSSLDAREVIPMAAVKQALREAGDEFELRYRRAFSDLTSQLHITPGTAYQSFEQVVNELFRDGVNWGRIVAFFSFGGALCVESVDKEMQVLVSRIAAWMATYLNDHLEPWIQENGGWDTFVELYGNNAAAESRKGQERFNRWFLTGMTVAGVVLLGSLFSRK
MCL1 inh confirm: confirmation of human MCL1 and BIM-BH3 interaction inhibitors; shares compounds with MCL1-BIM inh; GST-MCL1 / FITC-Bim-BH3 fluorescence polarization; inhibition, % at 10.9 µM; 1,700 compounds, 61% hits; AID 2168;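 active = inhibition above the average of all tested compounds plus 3 SD, cut at about 40% in these data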;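 note: 0% = DMSO wells and 100% = unlabeled Bim-BH3 control peptide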
* marks the source's active call; other numbers are inactive results; x = no result given; + = active, no number; [ ] = remark or other dose. Most compounds without a hit are left out; they make up all but 2.5% or so of the library.

SMILES | MCL1-BIM inh | 14-3-3 Bad PPI | Mcl1-Noxa inh | Mcl-1 Bim block | Mcl1-Bid inh | BCLXL inh confirm | MCL1 inh confirm
COc1ccc(C(=O)OCC(=O)Nc2ncc([N+](=O)[O-])s2)cc1OC | 73.8* | x | x | x | x | 28.0 | 57.6*
CN1C=CC2=C(C#N)C(N)C(C#N)(C#N)C(c3ccccc3)C2C1 (configuration not stated) | 90.3* | -6.5 | -9.0 | -1.0 | -28.0 | 40.0* | 56.4*
Cc1c(NC(=O)C(C)OC(=O)COc2ccccc2)c(=O)n(-c2ccccc2)n1C (configuration not stated) | -15.2 | -5.2 | 14.1 | -1.0 | -26.8 | x | x
O=C(CNCc1ccccc1)Nc1ccc(F)cc1 | 42.7* | 4.9 | 9.1 | -5.0 | 15.8 | 8.3 | 3.4
Cn1nnnc1SCC(=O)N1CCc2ccccc21 | -3.4 | 2.7 | 5.5 | x | -10.8 | x | x
NC(=S)Nc1cccc2cc3ccccc3cc12 | 52.9* | -8.5 | 31.4 | 6.0 | -62.1 | 81.0* | 94.6*
CN1CCN(/N=C/c2c3ccccc3c(Cl)c3ccccc23)CC1 | 127.2* | -1.5 | 10.8 | 0.0 | -5.9 | 22.4 | 27.2
C(=Nc1cccc2c(N=Cc3ccco3)cccc12)c1ccco1 | 75.6* | -0.5 | 58.4* | 4.0 | -15.0 | 25.4 | 22.0
CC1(C)C2CCC(C2)C1(C)NC(=O)CN1CCCC1 (configuration not stated) | -1.6 | x | x | x | x | x | x
Nc1cc(C(=O)O)c(N)c2c1C(=O)c1ccccc1C2=O | 180.4* | 5.9 | 96.1* | x | -86.3 | 161.2* | 195.1*
O=c1oc2c(O)c(O)cc3c(=O)oc4c(O)c(O)cc1c4c23 | 97.2* | 97.5*[fluorescence artefact?] | 85.9* | 10.0 | 76.0* | 79.4* | 98.2*
O=C1CCCC(O)=C1N=Nc1cccc(C(=O)O)c1 | 40.3* | 47.5 | 56.7* | 0.0 | -42.7 | 11.4 | 35.3
COc1cccc(=O)c2c(C)n(-c3ccc(C(=O)O)cc3)c(C)c12 | 90.8* | 4.4 | 19.0 | 0.0 | -35.2 | 21.1 | 29.2
COc1ccc(/C=C(\C#N)c2nc3ccc(C)cc3[nH]2)cc1Oc1ccc(C(F)(F)F)cc1[N+](=O)[O-] | -13.4 | 11.7 | -0.3 | 0.0 | -12.2 | x | x
O=C(Nc1ccc2c(c1)OCO2)NC1(C(F)(F)F)Oc2ccccc2O1 | 18.4 | -14.1 | 18.7 | 1.0 | -40.5 | x | x
Cc1cccc(N2C(=O)c3cccc4c(N)ccc(c34)C2=O)c1 | + | x | x | x | x | 197.9* | +
COc1ccc(-c2cc(C(=O)Nc3nc4ccccc4s3)c3ccccc3n2)cc1OC | 1.2 | -8.4 | 26.0 | -2.0 | -4.2 | x | x
COc1cc(/C=N/N=C2/C(=O)Nc3ccccc32)ccc1O | 3.5 | -13.2 | 36.0 | -5.0 | -35.5 | x | x
O=C(c1nc2ccc(Cl)cn2c1CN1CCCC1)N1CCc2ccccc2C1 | 67.4* | x | x | x | x | 62.7* | 87.2*
O=Cc1c(Sc2ccccn2)nc2ccccn2c1=O | 63.1* | 1.6 | -3.1 | -5.0 | 0.0 | 3.0 | 8.4
COc1ccc2c(c1OC)C(=O)OC2 | 4.2 | -9.7 | -23.3 | 1.0 | 4.4 | x | x
Clc1cccc(N/N=C/c2ccncc2)c1 | 2.8 | 19.4 | 17.7 | -2.0 | 8.5 | x | x
COC(=O)C1=C(C)OC(N)=C(C#N)C1c1cccnc1 (configuration not stated) | 22.9 | -16.1 | 13.7 | 0.0 | -19.3 | x | x
COC(=O)c1cc2c(C)c(C)c3ccccn3c-2c1C(=O)OC | 115.3* | -27.8 | -5.6 | 2.0 | -19.1 | 70.6* | 80.7*
Cc1nc2ccccc2c(=O)n1/N=C/c1ccc(O)c(O)c1O | 68.7* | x | x | x | x | 26.5 | 66.9*
SMILES | MCL1-BIM inh | 14-3-3 Bad PPI | Mcl1-Noxa inh | Mcl-1 Bim block | Mcl1-Bid inh | BCLXL inh confirm | MCL1 inh confirm
O=Cc1c(Sc2ccccc2)nc2ccccn2c1=O | 7.9 | 5.7 | -12.1 | 0.0 | -21.5 | x | x
c1ccc(Nc2ccccc2Nc2ccccn2)nc1 | 98.2* | 1.3 | 9.2 | -3.0 | 2.6 | 18.3 | 29.4
O=C(O)C1C(c2ccccc2)C(C(=O)OCc2ccco2)C1c1ccccc1 (configuration not stated) | 4.0 | 3.2 | -32.6 | 1.0 | -30.7 | x | x
Cc1cc(O)c(Oc2cc(C)cc(O)c2O)c(O)c1 | 52.0* | 5.5 | 60.9* | -3.0 | -7.9 | 33.8* | 45.8*
Cc1cc(NC(=O)CCN2C(=O)/C(=C/c3ccccc3F)SC2=S)no1 | 2.8 | 5.7 | 41.9 | 4.0 | -6.1 | x | x
COCCN(CCOC)Cc1c(O)ccc2c1O/C(=C\c1ccco1)C2=O | 109.7* | x | x | x | x | 106.7* | 117.6*
Cc1ccc(-c2nn(CCC(=O)Nc3cccnc3)c(=O)c3ccccc23)cc1 | 85.5* | 1.0 | 11.6 | x | -1.7 | 73.3* | 96.6*
O=C(O)CC(=O)NC12CC3CC(CC(C3)C1)C2 | -1.8 | 10.8 | 12.8 | 0.0 | 13.8 | x | x
Cc1ccc(C(=O)OCC(=O)Nc2cccc(S(=O)(=O)N3CCCCC3)c2)o1 | 0.8 | x | x | x | x | x | x
Oc1ccccc1/C=N/c1c(-c2ccco2)nc2ccccn12 | 23.2 | -25.4 | 34.6 | -6.0 | -17.1 | x | x
COC(=O)CCCC1=CC2=CC(=O)C(C)(OC(=O)C3CCCC3)C(=O)C2=CO1 (configuration not stated) | 62.5* | -4.8 | 42.2 | x | -61.6 | 41.1* | 62.6*
Cc1cc(-c2nc3c4c5c(sc4[nH]c(=O)n3n2)CCC5)c(C)o1 | 75.6* | 49.4 | 101.1* | 1.0 | 73.1* | 28.2 | 70.3*
COc1ccc(C2C=C(c3ccccc3)Nc3nc(NC(C)=O)nn32)cc1 (configuration not stated) | 60.0* | 26.3 | 32.4 | -4.0 | -19.1 | 59.5* | 79.7*
Cc1cccc(OCC(=O)OCC(=O)NCC2CCCO2)c1C (configuration not stated) | 3.1 | x | x | x | x | x | x
CSc1nsc(/C=C/Nc2ccc(O)cc2C)c1C#N | 49.0* | -11.7 | 55.4* | -3.0 | -29.3 | 43.3* | 8.4
Cc1ccc(NC(=O)COc2ccc(/C=N/NC(=O)CSCc3ccccc3)cc2)cc1 | -2.0 | 1.6 | 22.9 | 1.0 | -5.3 | x | x
CCOc1cccc(C2C(C(=O)c3ccc(C)o3)=C(O)C(=O)N2c2nccs2)c1 (configuration not stated) | 142.8* | 48.1 | 8.2 | 2.0 | -96.3 | 156.2* | 183.3*

Bioassay records from PubChem BioAssay.
